High-throughput results as filed in PubChem.
PLK1 PBD inh – inhibitors of human PLK1 polo-box domain binding; Potency, µM, inactives show max response, negative = inhibition, most hits filed as inhibitors; Plk1 PBD binding of FITC phosphopeptide, fluorescence polarization; actives 2.8% (n = 360,000); P53350; note: series mostly up to about 57 µM; nearly all actives have a fitted effect of over 65% in size
Target sequence (P53350 whole entry, looked up, the tested form may be a part): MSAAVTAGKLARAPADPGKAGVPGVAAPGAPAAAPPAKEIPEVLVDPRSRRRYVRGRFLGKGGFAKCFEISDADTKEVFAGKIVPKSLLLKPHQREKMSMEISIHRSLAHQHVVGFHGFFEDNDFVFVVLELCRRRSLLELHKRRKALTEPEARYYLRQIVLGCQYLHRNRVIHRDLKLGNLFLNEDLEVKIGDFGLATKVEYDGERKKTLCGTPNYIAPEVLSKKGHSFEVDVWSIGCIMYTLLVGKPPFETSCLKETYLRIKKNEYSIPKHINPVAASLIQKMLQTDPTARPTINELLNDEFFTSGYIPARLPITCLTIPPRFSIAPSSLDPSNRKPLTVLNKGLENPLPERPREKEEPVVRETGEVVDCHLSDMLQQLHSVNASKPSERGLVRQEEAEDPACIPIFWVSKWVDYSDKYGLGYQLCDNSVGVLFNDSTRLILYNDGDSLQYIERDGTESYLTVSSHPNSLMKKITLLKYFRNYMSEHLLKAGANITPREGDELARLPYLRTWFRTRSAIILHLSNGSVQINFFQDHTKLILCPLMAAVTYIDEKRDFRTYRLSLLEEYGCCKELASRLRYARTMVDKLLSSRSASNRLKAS
VDR inhibitor – blocks the human vitamin D receptor; P11473; VDR-SRC2-3 peptide fluorescence polarization, 2 h; Potency, µM, for the others: max response, negative = inhibition, hits mostly inhibitors; actives 0.93% (n = 400,000); AID 504847
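Fluorescence polarization assay of small-molecule disruption of VDR binding to coregulator peptide SRC2-3. Compounds and controls pin-transferred, then read after 2 h incubation at ambient room temperature.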
ALOX12 inh – ALOX12 (human) lipoxygenase inhibition | Potency, µM (titrated, usually from 108 µM), without a hit: top-dose activity change, negative = inhibition, hits mostly inhibitors | actives 1.1% (n = 580,000) | purified 12hLO, xylenol orange hydroperoxide absorbance | P18054
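Purified human 12hLO at 150 nM in 25 mM Hepes, 0.01% Triton X-100, pH 7.0, preincubated 15 min at room temperature with compound. Reaction started with 40 uM arachidonic acid, 30 min at room temperature. Hydroperoxide measured by Fe-xylenol orange, 573/405 nm absorbance ratio.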
Sfp inh – Sfp phosphopantetheinyl transferase inhibition; Q9F4F7; Biochemical Sfp PPTase activity, qHTS; Potency, µM, for inactives: largest response in the series, negative = inhibition, most hits filed as inhibitors; actives 3.5% (n = 310,000); AID 1490;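 note: the enzyme is Sfp with the accession as filed and its product quenches rhodamine fluorescence; 0% = enzyme reaction without inhibitor and -100% = no enzyme wells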
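Fluorescence-quenching assay: 15 nM Sfp-PPTase preincubated 15 min at room temperature with compound, then 5 uM rhodamine-CoA and 12.5 uM BHQ-2-labelled YbbR peptide added. Fluorescence (ex 525/em 598 nm) read at start and after 30 min; difference gives rate.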
Numbers without * were called inactive; ? = inconclusive; . = no result shown; ! = not confirmed by another sample; [ ] = dose if it differs, or a comment. Only some compounds are listed: those with a hit (about 4.2% of all), similar ones and a draw of the others. Calls come from the whole dose curve; as a rule, active = well fitted curve in the direction sought with a large enough effect; inconclusive = small, poorly fitted or top-dose-only effect, or another doubt; inactive = no such curve, though single readings can be large; an effect the other way counts as inactive or inconclusive. Unless noted, % is set by controls: 0 for no effect and ±100 for the full control effect; potency is the fitted concentration of half-maximal effect.

SMILES	PLK1 PBD inh	VDR inhibitor	ALOX12 inh	Sfp inh
COCCNC(=O)c1cccc(OC2CCN(Cc3ccccc3OCCO)CC2)c1	-2%	-14%	.	1%
COC(=O)c1sc(NC(=S)NNC(=O)c2c(Br)c(C)nn2C)c(C(=O)OC)c1C	27µM*	1%	?	-14%
CC(C)c1nc2sc3c(NCCO)ncnc3c2c2c1COC(C)(C)C2	.	.	-23%	.
O=C(O)CCc1ccc(-c2cccs2)n1CCC(=O)O	-11%	9%	?	7.9µM*
C=Cc1ccc(CN2CCCN(Cc3ccc(Cl)cc3)S2(=O)=O)cc1	15µM*	?	0%	-1%
O=C(Nc1cccc(Cl)c1)Nc1nccs1	2%	36%	-27%	50µM*
O=C(Nc1ccccc1N1CCCCC1)c1ccc(-c2cccc(Cl)c2)o1	-6%	-5%	0%	-21%
Cc1ccc(-c2csc(N/N=C/c3ccco3)n2)cc1	-6%	2%	?	89µM*
CCc1ccc(/C=C2/C(=O)N(CC)C(=S)N2C)s1	24µM*	-21%	-24%	-21%
Cc1cc(/C([O-])=C(/C(=S)Nc2ccc(F)cc2)[n+]2ccccc2)c(C)n1-c1ccc(F)cc1	-16%	-15%	?	?
c1ccc(Nc2c(-c3ccco3)nc3ccccn23)cc1	-2%	0%	-11%	-6%
CCOC(=O)N1CCN(c2cc3nccnc3cc2F)CC1	-10%	-12%	-25%	21%
CN(CC(=O)Nc1ccc(F)c(F)c1F)c1cnccn1	.	.	.	-30%
O=C(Cc1ccc(N(Cc2ccc(F)cc2)C(=O)c2ccco2)cc1)NCc1ccc(F)cc1	.	.	32µM*	.
CCOC(=O)C(C(=O)OCC)C(Nc1ccc(Br)cc1)c1ccccc1 (centres undefined)	-7%	79µM*	?	-4%
O=C(CCNS(=O)(=O)c1ccc(Br)cc1)NNC(=O)C1COc2ccccc2O1 (centres undefined)	-16%	7%	?	.
Cn1[nH]c2c(c1=O)[C@H](c1ccc(F)cc1)O[C@H](CCc1ccccc1)C2	19µM*	.	-25%	.
C=CCNc1oc(/C=C/c2cccs2)nc1C#N	.	.	18µM*	.
FC(F)(F)c1cnc(-c2cnc3c(-c4ccc(Cl)cc4)cnn3c2)c(Cl)c1	-10%	-16%	26%	-6%
COc1ccccc1C(=O)Nc1ccccc1N1CCN(S(C)(=O)=O)CC1	-5%	-9%	0%	4%
CCC(C)NC(=O)CN(c1cc(Cl)ccc1OC)S(C)(=O)=O (centres undefined)	0%	-8%	-1%	17%
Cc1ccc(OCCOCCn2ccnc2)c(Br)c1	-5%	1%	?	79µM*
COc1ccc(C(CNC(=O)Cn2c(=O)oc3ccccc32)N(C)C)cc1 (centres undefined)	-4%	5%	?	20µM*
O=C(NCC1CCCO1)c1cccc(NC(=O)c2ccco2)c1 (centres undefined)	-8%	1%	-20%	15%
CCn1ncc(C(=O)N2CCCn3ccnc3C2c2ccccc2)c1C (centres undefined)	.	.	33%	.
SMILES	PLK1 PBD inh	VDR inhibitor	ALOX12 inh	Sfp inh
COc1ccc(C(CNC(=O)c2ccc(-c3ccccc3)cc2)N(C)C)cc1OC (centres undefined)	-4%	11%	1%	-1%
CCCCC(C(=O)O)C(C)CC(=O)Nc1nncs1 (centres undefined)	21µM*	-23%	8%	12%
Cc1ccc2nc(C3CCN(Cc4ccc(-c5cccs5)cc4)CC3)[nH]c(=O)c2c1	.	.	35µM*!	.
Cc1nc(N)[nH]c(=O)c1CCCNS(=O)(=O)c1ccc([N+](=O)[O-])cc1	-4%	-18%	-3%	.
Cc1ccc(N2NC3(CCN(C(N)=O)CC3)NC2=O)cc1	-4%	-15%	?	-12%
Cc1ccc2c(C(=O)NCc3ccc(Cl)cc3Cl)cnn2c1	.	.	8%[176 µM]	.
CN1/C(=C\C(=O)c2ccco2)C(C)(C)c2ccccc21	5%	?	-29%	?
Cc1ccc(O)c(NC(=O)CSc2ccc(Cl)cc2)c1	-7%	32%	-15%	5%
O=C(COC(=O)c1ccccc1Br)NCCC1=CCCCC1	-12%	-15%	0%	7%
Clc1cccc(-c2noc(-c3ccc[nH]3)n2)c1	.	.	45µM*	.
Clc1ccc(OCCCNCc2ccccc2)c2ccccc12	-6%	-11%	-86%	56µM*
S=c1[nH]nc(Nc2ccc(Cl)cc2)s1	13µM*	?	?	?
Cc1cc2cc(NS(=O)(=O)c3ccc(C)c(C)c3)ccc2[nH]1	.	.	35µM*	.
Cc1ccc(S(=O)(=O)Oc2ccccc2/C=C2/SC(=O)NC2=O)cc1	-16%	-17%	-6%	7%
COc1cc(C=C2C(=O)OC(C)(C)OC2=O)ccc1OCC(=O)Nc1ccccc1	19µM*	-5%	0%	18%
COc1cccc(C=Nc2cc(C(C)C)c(O)cc2C)c1O	-22%	50µM*	?	.
CC(/C=C1\SC(=S)N(NS(=O)(=O)c2ccc(C)cc2)C1=O)=C\c1ccccc1	19µM*	?	16µM*	-5%
COC(=O)CS(=O)(=O)c1nnc([C@H](Cc2ccccc2)NC(=O)OC(C)(C)C)o1	11µM*	?	0%	-91%
O=C(c1cccn(Cc2ccc(C(F)(F)F)cc2)c1=O)N1CCOCC1	27µM*	-3%	-13%	6%
CCc1noc(C)c1C(=O)N1CCN(S(=O)(=O)c2c(C)c(C)cc(C)c2C)CC1	3%	-15%	-10%	.
O=C(CCN1C(=O)c2ccccc2C1=O)Nc1ccc(-c2nc3ccccc3s2)cc1	-8%	-2%	-13%	4%
COc1ccc(NC(=O)CSc2nc(-c3cccs3)cc(C(F)(F)F)n2)cc1Cl	.	-5%	0%	.
Cc1cc(SCC(=O)Nc2ccc(F)cc2F)nc(=O)[nH]1	.	-1%	?	.
Cc1cc(C)nc(SCc2ccc(Cl)cc2)n1	-11%	8%	0%	-2%
COC(=O)[C@@]1(Cc2ccc(OC)cc2)[C@H]2c3cc(C(=O)N(C)C)n(Cc4ccc(O)c(OC)c4)c3C[C@H]2CN1C(=O)c1ccccc1	.	.	.	-8%
CCn1c(SCC(=O)Nc2ccc(OC)c(OC)c2)nc2c(c1=O)SCC2	-6%	-22%	13%	6%
COc1cccc(NC(=O)NC[C@H]2O[C@@H](CO)[C@@H](O)[C@H]2N2CCN(c3ccccc3OC)CC2)c1	.	.	18µM*	.
O=C(CCn1ccc2cc(S(=O)(=O)N3CCCC3)ccc21)NCc1cccc(F)c1	7.5µM*	?	?	7%
